Source: PubChem BioAssay (NCATS)
Where “and” joins values, the source holds several entries; their conditions need not be identical. Identical values can stand only once. Inconclusive results are not listed. Calls of active or inactive are those of the source. Unless noted, calls follow the shape of the dose curve; as a rule, active = well fitted curve in the direction sought with a large enough effect; inconclusive = small, poorly fitted or top-dose-only effect, or another doubt; inactive = no such curve, though single readings can be large; an effect the other way counts as inactive or inconclusive.

Key:
[1] = AP1 Signaling Pathway (AID 357; active = well fitted curve in either direction with a large enough effect, not every such curve was filed as active;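 also: ME-180 reporter cells stimulated with EGF at its EC50 level; % is scaled to controls: 0 for no effect and ±100 for the full control effect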); settings: ME-180 AP-1-bla reporter, EGF-induced, beta-lactamase ratio, 5 h
Procedure, shortened: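 First, ME-180 AP-1-bla cells were cultured overnight at 37 °C in low-serum Opti-MEM. Next, titrated compounds with EC50 EGF were incubated 5 hours. Finally, CCF4 was added for 2.5 hours and the 460/530 nm ratio recorded.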

[2] = target: Cytochrome P450 1A2 (Homo sapiens) (UniProt P05177); experiment: p450-cyp1a2 (AID 410; calls by dose curve; also: potency is read from the fitted curve at half-maximal effect;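 as to activity change, negative = inhibition: -100% = full effect of reference inhibitor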); settings: recombinant CYP1A2, luciferin-ME demethylation, luminescence; series mostly up to 57 µM
Cytochrome P450 1A2 (Homo sapiens), sequence (P05177 whole entry, looked up): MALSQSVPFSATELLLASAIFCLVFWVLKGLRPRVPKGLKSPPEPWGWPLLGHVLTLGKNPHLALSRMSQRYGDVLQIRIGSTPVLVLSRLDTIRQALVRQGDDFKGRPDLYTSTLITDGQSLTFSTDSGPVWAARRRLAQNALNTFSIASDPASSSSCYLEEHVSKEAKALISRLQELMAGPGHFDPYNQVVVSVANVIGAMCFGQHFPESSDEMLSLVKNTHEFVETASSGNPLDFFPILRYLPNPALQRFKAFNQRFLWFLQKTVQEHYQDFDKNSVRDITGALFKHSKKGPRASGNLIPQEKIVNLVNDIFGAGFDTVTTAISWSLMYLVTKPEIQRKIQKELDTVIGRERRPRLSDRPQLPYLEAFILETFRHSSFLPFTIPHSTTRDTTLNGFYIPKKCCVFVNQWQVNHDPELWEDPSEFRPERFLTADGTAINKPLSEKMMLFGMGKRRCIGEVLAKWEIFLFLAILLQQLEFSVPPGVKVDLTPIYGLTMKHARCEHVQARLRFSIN
Procedure, shortened: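 Human CYP1A2 (20nM) demethylated Luciferin-ME at its Km (100uM) in 100mM KPO4. After 10 min compound preincubation, NADPH regeneration ran the reaction 60 min at room temperature. Luciferin was read by luminescence, normalized to 57 uM furafylline.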

[3] = NFAT Signaling Pathway (AID 444; active = well fitted curve in either direction with a large enough effect, not every such curve was filed as active;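 also: carbachol stimulus at about its EC50 of 1 µM final; % is scaled to controls: 0 for no effect and ±100 for the full control effect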); settings: Jurkat NFAT-bla M1, carbachol, beta-lactamase ratio, 5 h
Procedure, shortened: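 Read-out: CCF4 FRET ratio (460 nm/530 nm) after 1 h RT dye loading, used for %activity and AC50 from titration series. Cells: Jurkat NFAT-β-lactamase/M1 line, treated with compound plus 1 uM carbachol for 5 h, 37 °C.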

[4] = Stat Signaling Pathway (AID 446; active = well fitted curve in either direction with a large enough effect, not every such curve was filed as active;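 also: ME-180 cervical cancer cells given 40 pM IL-6 alongside compound; SIE-controlled beta-lactamase reporter measured as 460/530 nm FRET emission ratio; % is scaled to controls: 0 for no effect and ±100 for the full control effect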); settings: ME-180 (cervical carcinoma) SIE beta-lactamase reporter, IL-6 stimulated, 5 h
Procedure, shortened: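 IL-6/STAT signaling read in ME-180 cells via an SIE beta-lactamase reporter. Stimulus was 40 pM IL-6 (its AC50) for 5 hrs, so both activation and inhibition register.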

[5] = target: Glucocorticoid receptor (Homo sapiens) (UniProt P04150); experiment: GR-GFP Redistribution (AID 450;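 active = compounds whose dose series gives a full or clear partial fitted curve of increased nuclear translocation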; also: potency is read from the fitted curve at half-maximal effect); settings: U2OS GR-GFP nuclear translocation, laser cytometry, 2 h
Glucocorticoid receptor (Homo sapiens), sequence (P04150 whole entry, looked up, the tested form may be a part): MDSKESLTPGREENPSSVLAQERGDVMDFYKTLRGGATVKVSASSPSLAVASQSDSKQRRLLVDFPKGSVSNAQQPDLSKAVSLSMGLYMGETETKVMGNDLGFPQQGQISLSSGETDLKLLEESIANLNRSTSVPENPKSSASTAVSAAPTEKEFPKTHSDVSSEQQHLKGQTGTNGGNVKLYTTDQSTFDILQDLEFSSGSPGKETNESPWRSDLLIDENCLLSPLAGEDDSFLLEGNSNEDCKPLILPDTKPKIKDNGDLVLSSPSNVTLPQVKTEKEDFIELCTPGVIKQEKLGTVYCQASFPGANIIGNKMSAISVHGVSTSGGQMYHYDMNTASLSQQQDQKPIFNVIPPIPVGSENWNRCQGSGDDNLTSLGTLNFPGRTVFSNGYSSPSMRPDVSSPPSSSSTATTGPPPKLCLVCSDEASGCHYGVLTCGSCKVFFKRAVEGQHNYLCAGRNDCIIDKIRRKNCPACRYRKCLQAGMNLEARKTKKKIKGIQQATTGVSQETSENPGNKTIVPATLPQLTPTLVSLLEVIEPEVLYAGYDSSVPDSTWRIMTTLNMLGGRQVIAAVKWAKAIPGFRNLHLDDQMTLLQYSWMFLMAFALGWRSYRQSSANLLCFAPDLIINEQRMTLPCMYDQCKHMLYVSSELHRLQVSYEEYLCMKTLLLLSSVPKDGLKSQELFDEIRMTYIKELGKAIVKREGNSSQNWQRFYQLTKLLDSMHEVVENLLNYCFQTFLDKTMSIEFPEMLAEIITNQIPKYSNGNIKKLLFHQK

[6] = target: Glucocorticoid receptor (Homo sapiens) (UniProt P04150); experiment: GR-EFC Redistribution (AID 451; calls by dose curve; also: potency is read from the fitted curve at half-maximal effect); settings: CHO-K1 GR-EFC translocation, beta-gal luminescence, 2 h
Procedure, shortened: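 Translocation of GR-ED fusion to nuclear EA restores b-gal, read by luminescence after 1 h room-temperature detection. Engineered CHO-K1 biosensor cells, 1,000/well, exposed 2 h at 37 C to titrations up to 46 uM final.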

[7] = target: Mitogen-activated protein kinase 10 (Mus musculus) (UniProt Q61831); experiment: JNK3 AlphaScreen Assay (AID 530; active = well fitted curve in either direction with a large enough effect, not every such curve was filed as active;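 also: kinase came from lysate of stimulated human HepG2 cells; signal reports phosphorylation of biotinylated GST-cJun 1-79 at Ser73 with 10 µM ATP; % is scaled to controls: 0 for no effect and ±100 for the full control effect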); settings: JNK3 lysate, c-Jun phosphorylation; series mostly up to 57.1 µM
Procedure, shortened: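 Room-temperature AlphaScreen kinase assay; pre-activated HepG2 lysate as JNK3 source, biotin-GST-cJun(1-79) substrate, 10 uM ATP, compound 15 min preincubation.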

[8] = target: 3',5'-cyclic-AMP phosphodiesterase 4B (Homo sapiens) (UniProt Q07343); experiment: qHTS Assay for Inhibitors of PDE-IV (AID 607; active = well fitted activation curve with a large enough effect in the main read-out, with a control signal flat, not every such curve was filed as active; also: % of control where 0% means no effect); settings: HEK293 ACTOne CNG channel cells, membrane potential fluorescence; series mostly up to 22.9 µM
3',5'-cyclic-AMP phosphodiesterase 4B (Homo sapiens), sequence (Q07343 whole entry, looked up): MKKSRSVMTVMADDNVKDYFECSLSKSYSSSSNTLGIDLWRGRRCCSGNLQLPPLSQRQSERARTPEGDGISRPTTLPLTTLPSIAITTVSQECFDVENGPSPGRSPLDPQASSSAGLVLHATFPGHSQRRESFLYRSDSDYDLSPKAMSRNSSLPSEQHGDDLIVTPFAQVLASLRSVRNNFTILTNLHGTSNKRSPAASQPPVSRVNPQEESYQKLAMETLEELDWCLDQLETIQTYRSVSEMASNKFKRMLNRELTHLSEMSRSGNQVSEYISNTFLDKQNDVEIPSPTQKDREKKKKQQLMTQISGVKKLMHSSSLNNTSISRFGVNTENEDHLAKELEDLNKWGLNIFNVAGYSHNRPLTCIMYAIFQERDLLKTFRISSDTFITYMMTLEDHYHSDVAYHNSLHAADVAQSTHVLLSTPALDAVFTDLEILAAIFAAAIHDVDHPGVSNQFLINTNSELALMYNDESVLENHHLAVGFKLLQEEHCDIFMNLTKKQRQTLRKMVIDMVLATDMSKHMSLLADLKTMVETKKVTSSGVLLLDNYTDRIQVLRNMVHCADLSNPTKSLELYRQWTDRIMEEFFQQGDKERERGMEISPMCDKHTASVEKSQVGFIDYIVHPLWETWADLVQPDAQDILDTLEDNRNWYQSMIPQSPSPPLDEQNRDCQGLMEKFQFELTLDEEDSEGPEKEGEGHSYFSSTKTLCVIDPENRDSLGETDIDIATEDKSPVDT
Procedure, shortened: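 Live HEK293 cells with a modified cyclic nucleotide-gated (CNG) channel report intracellular cAMP via membrane-potential dye fluorescence (ex 535/em 590 nm). Endogenous PDE-IV was targeted. Compounds were tested at up to 22.9 uM final; RO 20-1724 100 uM served as control.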

[9] = target: Guanine nucleotide-binding protein G(i) subunit alpha-1 (Homo sapiens) (UniProt P63096); experiment: qHTS Assay for Inhibitors of RGS12 GoLoco Motif Activity (Green Fluorophore) (AID 879); settings: Galphai1/FITC-RGS12 GoLoco peptide, fluorescence polarization; series mostly up to 57.1 µM; also: potency is read from the fitted curve at half-maximal effect;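 as to activity, negative = inhibition: 0% = labeled peptide with Gαi1 and full inhibition = labeled peptide alone without protein; negative values mean loss of peptide binding seen as reduced polarization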
Guanine nucleotide-binding protein G(i) subunit alpha-1 (Homo sapiens), sequence (P63096 whole entry, looked up): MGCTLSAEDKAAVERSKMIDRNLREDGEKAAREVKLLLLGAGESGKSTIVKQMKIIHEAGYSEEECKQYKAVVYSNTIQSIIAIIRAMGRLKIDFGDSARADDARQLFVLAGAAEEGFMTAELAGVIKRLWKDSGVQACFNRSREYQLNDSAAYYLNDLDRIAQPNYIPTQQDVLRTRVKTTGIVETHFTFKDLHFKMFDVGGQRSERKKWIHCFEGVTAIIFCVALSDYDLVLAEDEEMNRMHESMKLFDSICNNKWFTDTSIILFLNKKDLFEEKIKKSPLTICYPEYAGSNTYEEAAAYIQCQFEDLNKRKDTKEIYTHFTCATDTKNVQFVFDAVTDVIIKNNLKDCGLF
Procedure, shortened: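 Fluorescence polarization assay: 50 nM Gαi1 with 10 nM FITC-labeled RGS12 GoLoco peptide in 10 mM Tris pH 7.5, 150 mM NaCl, 0.1 mM GDP, 0.05% NP40, 10 min at room temperature with compound.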

[10] = target: Pyruvate kinase (Leishmania mexicana) (UniProt Q27686); experiment: qHTS Validation Assay for Inhibitors of Leishmania Mexicana Pyruvate Kinase (AID 945);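 also: 0% = DMSO only neutral control wells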; settings: purified L. mexicana pyruvate kinase, enzyme activity, E451W mutant enzyme; series mostly up to 57.5 µM
Pyruvate kinase (Leishmania mexicana), sequence (Q27686 2-499 E452W): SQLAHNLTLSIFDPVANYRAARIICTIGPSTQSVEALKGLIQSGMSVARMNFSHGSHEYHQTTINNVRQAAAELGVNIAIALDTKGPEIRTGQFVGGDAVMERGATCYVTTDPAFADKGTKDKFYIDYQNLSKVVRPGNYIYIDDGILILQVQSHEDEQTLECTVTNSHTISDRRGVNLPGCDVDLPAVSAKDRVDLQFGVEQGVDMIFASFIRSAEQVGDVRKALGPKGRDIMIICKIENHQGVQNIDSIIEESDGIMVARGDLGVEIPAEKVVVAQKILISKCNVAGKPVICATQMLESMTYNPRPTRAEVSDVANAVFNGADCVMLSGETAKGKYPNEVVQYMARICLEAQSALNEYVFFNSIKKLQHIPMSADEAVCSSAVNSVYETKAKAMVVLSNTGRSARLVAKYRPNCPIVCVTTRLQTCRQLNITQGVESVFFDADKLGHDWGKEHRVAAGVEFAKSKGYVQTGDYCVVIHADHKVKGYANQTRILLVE
Procedure, shortened: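 The enzyme is a highly purified E451W mutant of LmPYK used at 0.2 nM. It converts 0.5 mM PEP and 0.1 mM ADP over 1 h at room temperature; product ATP is quantified by luciferase luminescence relative to DMSO controls.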

[11] = target: Pyruvate kinase PKM (Homo sapiens) (UniProt P14618); experiment: qHTS Assay for Activators of Human Muscle Pyruvate Kinase (AID 954; active = well fitted curve in the direction sought with a large enough effect, not every such curve was filed as active;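 also: 0% = uninhibited enzyme and -100% = no enzyme or full thiadiazolimine inhibition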); settings: purified human muscle pyruvate kinase, luciferase-coupled luminescence, 1 h; series mostly up to 57.5 µM
Pyruvate kinase PKM (Homo sapiens), sequence (P14618 whole entry, looked up): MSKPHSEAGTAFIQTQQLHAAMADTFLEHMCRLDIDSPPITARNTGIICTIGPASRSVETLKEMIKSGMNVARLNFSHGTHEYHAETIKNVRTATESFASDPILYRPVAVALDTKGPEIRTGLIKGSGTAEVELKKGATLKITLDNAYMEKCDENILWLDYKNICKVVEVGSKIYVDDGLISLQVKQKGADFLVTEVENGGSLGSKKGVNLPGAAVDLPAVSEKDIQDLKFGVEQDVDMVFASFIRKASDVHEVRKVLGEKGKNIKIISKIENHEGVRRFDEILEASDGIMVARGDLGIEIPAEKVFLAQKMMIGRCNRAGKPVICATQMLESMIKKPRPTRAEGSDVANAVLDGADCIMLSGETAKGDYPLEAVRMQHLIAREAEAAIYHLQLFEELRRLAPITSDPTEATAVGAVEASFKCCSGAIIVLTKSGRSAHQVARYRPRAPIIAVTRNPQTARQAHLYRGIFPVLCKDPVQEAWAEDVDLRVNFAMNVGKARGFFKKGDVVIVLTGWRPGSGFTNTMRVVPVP
Procedure, shortened: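 Enzyme was run at intermediate activity so both inhibitors and activators could be detected. ATP formed from ADP and PEP by 0.1 nM human PKM2 during a 1 h room-temperature incubation was quantified by coupled luciferase luminescence.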

[12] = qHTS Assay for Lipid Storage Modulators (AID 1519; calls by dose curve); settings: Drosophila S3 cells, BODIPY lipid droplet/cell ratio, laser cytometry, cells loaded with oleic acid
Procedure, shortened: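 Cells seeded at 5,000 per well were treated with compounds over a concentration series and loaded with oleic acid (400 uM, as added). Lipid droplet fluorescence (488 nm excitation, 500-530 nm channel) was read by laser-scanning cytometry and normalized to 20 uM Triacsin C.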

[13] = target: ATP-dependent 6-phosphofructokinase (Trypanosoma brucei brucei) (UniProt O15648); experiment: qHTS Assay to Find Inhibitors of T. brucei phosphofructokinase: hit validation (AID 492961); settings: T. brucei PFK, ADP-Glo luminescence; series mostly up to 24.3 µM
ATP-dependent 6-phosphofructokinase (Trypanosoma brucei brucei), sequence (O15648 whole entry, looked up): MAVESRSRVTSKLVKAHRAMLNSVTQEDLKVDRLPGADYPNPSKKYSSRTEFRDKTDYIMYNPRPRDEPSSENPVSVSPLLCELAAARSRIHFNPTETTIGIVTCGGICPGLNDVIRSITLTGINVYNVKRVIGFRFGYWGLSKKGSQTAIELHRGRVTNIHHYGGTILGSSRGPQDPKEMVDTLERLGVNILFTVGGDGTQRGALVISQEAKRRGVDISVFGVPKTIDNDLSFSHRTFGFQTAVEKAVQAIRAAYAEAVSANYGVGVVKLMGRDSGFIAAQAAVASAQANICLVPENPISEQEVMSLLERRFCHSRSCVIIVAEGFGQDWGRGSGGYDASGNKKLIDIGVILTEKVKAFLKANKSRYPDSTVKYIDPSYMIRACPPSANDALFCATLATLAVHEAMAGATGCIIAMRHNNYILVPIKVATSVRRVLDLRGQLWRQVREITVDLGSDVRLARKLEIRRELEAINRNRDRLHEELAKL
Procedure, shortened: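 Measures ADP output of PFK (1.25 nM) at 0.1 mM ATP, 0.5 mM F6P, pH 8.0 TEA buffer with 5 mM MgCl2. No-enzyme wells define full inhibition; uninhibited enzyme wells define zero.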

[14] = target: Luciferin 4-monooxygenase (Photinus pyralis) (UniProt P08659); experiment: Biochemical firefly luciferase enzyme assay for NPC (AID 624030);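 also: purified P. pyralis luciferase at 10 nM with luciferin and ATP substrate; 0% = DMSO and -100% = full luciferase inhibition by PTC124 control; nearly all actives have a fitted effect of over 70% in size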; settings: purified P. pyralis luciferase, luminescence, 5 min; series mostly up to 58.6 µM
Procedure, shortened: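 Direct inhibition of firefly luciferase enzyme (10 nM final, 50 mM Tris Acetate) assessed by luminescence within 5 minutes. Percent activity scaled between DMSO and PTC124 positive control, with concentration-effect curves classified by fit quality and response.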

[15] = qHTS profiling for inhibitors of Plasmodium falciparum proliferation (AID 504749); also: potency is read from the fitted curve at half-maximal effect;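 as to activity, negative = inhibition: 0% = DMSO vehicle and full inhibition = artemisinin control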; as to all read-outs here: nearly all actives have a fitted effect of over 60% in size; settings: P. falciparum in erythrocytes, SYBR Green DNA, 72 h; for activity, negative = inhibition: at 28.7 µM (top of the series)
Procedure, shortened: (§1)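 Three-day growth assay of blood-stage parasites in erythrocytes (0.3% parasitemia, 2.5% hematocrit) at 37 C, 5% CO2, quantified by SYBR Green DNA staining after overnight detergent lysis.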

AS120 = experiment: as above; settings: P. falciparum in erythrocytes, SYBR Green DNA, 72 h; series mostly up to 28.7 µM
Procedure, shortened: as §1

CP238 = experiment: as above; settings: P. falciparum in erythrocytes, SYBR Green DNA, 72 h; series mostly up to 12.8 µM
Procedure, shortened: as §1

CP265 = experiment: as above; settings: P. falciparum in erythrocytes, SYBR Green DNA, 72 h; series mostly up to 12.8 µM
Procedure, shortened: as §1

FAB9 = experiment: as above; settings: P. falciparum in erythrocytes, SYBR Green DNA, 72 h; series mostly up to 12.8 µM
Procedure, shortened: as §1

[16] = target: Ubiquitin carboxyl-terminal hydrolase 1 (Homo sapiens) (UniProt O94782); experiment: Inhibitors of USP1/UAF1: Pilot qHTS (AID 504865); settings: purified USP1/UAF1, Ub-rhodamine cleavage fluorescence; series mostly up to 54.9 µM; also: nearly all actives have a fitted effect of over 35% in size; also: potency is read from the fitted curve at half-maximal effect
Ubiquitin carboxyl-terminal hydrolase 1 (Homo sapiens), sequence (O94782 whole entry, looked up): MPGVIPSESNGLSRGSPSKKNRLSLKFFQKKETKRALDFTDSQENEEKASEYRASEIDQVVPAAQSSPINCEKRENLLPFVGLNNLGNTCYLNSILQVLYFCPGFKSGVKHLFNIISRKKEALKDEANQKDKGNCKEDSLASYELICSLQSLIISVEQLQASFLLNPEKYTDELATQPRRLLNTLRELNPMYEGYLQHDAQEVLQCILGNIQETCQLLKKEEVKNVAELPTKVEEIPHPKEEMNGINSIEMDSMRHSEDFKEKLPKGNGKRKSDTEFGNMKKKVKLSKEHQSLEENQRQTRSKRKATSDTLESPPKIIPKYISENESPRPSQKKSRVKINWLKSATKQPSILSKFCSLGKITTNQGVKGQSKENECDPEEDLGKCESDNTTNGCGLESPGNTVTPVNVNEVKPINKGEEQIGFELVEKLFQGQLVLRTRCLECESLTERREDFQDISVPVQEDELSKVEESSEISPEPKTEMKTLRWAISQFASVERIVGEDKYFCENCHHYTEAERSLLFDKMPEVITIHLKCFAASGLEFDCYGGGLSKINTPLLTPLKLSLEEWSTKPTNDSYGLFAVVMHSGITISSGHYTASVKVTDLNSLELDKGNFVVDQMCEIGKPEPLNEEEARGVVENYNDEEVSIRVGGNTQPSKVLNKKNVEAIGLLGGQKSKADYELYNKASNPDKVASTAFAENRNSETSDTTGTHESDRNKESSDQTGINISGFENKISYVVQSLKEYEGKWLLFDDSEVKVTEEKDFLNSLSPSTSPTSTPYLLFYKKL
Procedure, shortened: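 USP1/UAF1 complex at 1 nM preincubated 15 min at room temperature with compound, then Ub-Rho substrate added at 150 nM final. Fluorescence (480/540 nm) read kinetically in 50 mM HEPES pH 7.8, 0.5 mM EDTA, 1 mM TCEP, 0.1 mg/ml BSA, 0.01% Tween-20.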

[17] = measured here: cell count channel max response
[18] = measured here: lipid channel max response
[19] = at 7.69 µM (top of the series) unless noted

CC(=O)OCC1=C(C(=O)O)N2C(=O)[C@@H](NC(=O)CSc3ccncc3)[C@@H]2SC1
-13.2%: max response [12, 18]
inactive: activity change, negative = inhibition ([1]; at 17.2 µM (top of the series)) 9.51% | activity change, negative = inhibition ([1]; at 38 µM (top of the series)) 11% | Potency [2] | activity change, negative = inhibition ([3]; at 17.2 µM (top of the series)) 7.12% | activity change, negative = inhibition ([3]; at 38 µM (top of the series)) 4.33% | activity, negative = inhibition ([4]; at 17.2 µM (top of the series)) 8.61% | activity, negative = inhibition ([4]; at 38 µM (top of the series)) -9.45% | Potency [5] > 46 µM and > 20.6 µM | Potency [6] > 46 µM and > 20.6 µM | Potency [7] | Potency [8] | Potency [9] | outcome [10] | outcome [11] | activity change, negative = inhibition ([12]; at 25.7 µM (top of the series)) -4.27% | outcome [13] | outcome [14] | activity, negative = inhibition ([15]; parasite line A) -4.5% | activity, negative = inhibition ([15]; parasite line B) -4.99% | Potency (AS120) | Potency (CP238) | Potency (CP265) | Potency (FAB9)
-7.14%: max response [12, 17]

N#Cc1cccc(NC(=O)N2CCCC3(CCN(S(=O)(=O)c4ccccc4)CC3)C2)c1
-1.95%: max response [12, 18]
1.48%: max response [12, 17]
inactive: activity, negative = inhibition [4, 19] -2.4% | Potency [6] > 46 µM | Potency [7] | Potency [8] | activity change, negative = inhibition ([12]; at 57.5 µM (top of the series)) -3.45%

OCCN1CCN(CC/C=C2\c3ccccc3Sc3ccc(C(F)(F)F)cc32)CC1
active: Potency [2] 7.94 µM and 5.01 µM
-14.8%: max response [12, 18]
-13.1%: max response [12, 17]
inactive: activity change, negative = inhibition ([1]; at 17.2 µM (top of the series)) 16.2% | activity change, negative = inhibition ([1]; at 38 µM (top of the series)) 29.4% | activity, negative = inhibition ([4]; at 17.2 µM (top of the series)) 5.96% | activity, negative = inhibition ([4]; at 38 µM (top of the series)) -10.3% | Potency [5] > 46 µM and > 20.6 µM | Potency [6] > 46 µM and > 20.6 µM | Potency [7] | Potency [8] | Potency [9] | outcome [10] | outcome [11] | activity change, negative = inhibition ([12]; at 25.7 µM (top of the series)) -3.77% | Potency [16]

CCN(CC)CCC[C@H](C)Nc1c2ccc(Cl)cc2nc2ccc(OC)cc12
-13%: max response [12, 18]
active: Potency [2] 2 µM and 1 µM | Potency [9] 25100 nM | Potency [16] 31600 nM | Potency ([15]; parasite line A) 224 nM | Potency ([15]; parasite line B) 282 nM | Potency (AS120) 794 nM | Potency (CP238) 1120 nM | Potency (CP265) 891 nM | Potency (FAB9) 447 nM
inactive: activity change, negative = inhibition ([1]; at 17.2 µM (top of the series)) 28.6% | activity change, negative = inhibition ([1]; at 38 µM (top of the series)) 21.9% | Potency [7] | Potency [8] | outcome [10] | outcome [11] | activity change, negative = inhibition ([12]; at 25.7 µM (top of the series)) -0.0943% | outcome [13] | outcome [14]
-11.8%: max response [12, 17]

C[C@@H](COc1ccccc1)N(CCCl)Cc1ccccc1
inactive: activity change, negative = inhibition ([1]; at 17.2 µM (top of the series)) -0.257% | activity change, negative = inhibition ([1]; at 38 µM (top of the series)) 0.967% | activity change, negative = inhibition ([3]; at 17.2 µM (top of the series)) -10.8% | activity change, negative = inhibition ([3]; at 38 µM (top of the series)) -22.8% | activity, negative = inhibition [4, 19] 1.89% [at 17.2 µM] | Potency [5] > 46 µM and > 20.6 µM | Potency [6] > 46 µM and > 20.6 µM | Potency [7] | Potency [8] | Potency [9] | outcome [10] | activity change, negative = inhibition ([12]; at 25.7 µM (top of the series)) 0.574%
-6.85%: max response [12, 18]
active: Potency [2] 12.6 µM
-7.22%: max response [12, 17]
